# From PubChem BioAssay AID624296 (National Center for Advancing Translational Sciences (NCATS), 2012)
# Where “and” joins values, the source holds several entries; their conditions need not be identical. Equal entries are not always repeated. Among all 350,000 compounds or so, about 9,900 (2.8%) were called active. Another 15% or so got no clear call; they are omitted. Calls come from the whole dose curve; as a rule, active = well fitted activation curve with a large enough effect; inconclusive = small, poorly fitted or top-dose-only effect; inactive = no such curve, though single readings can be large or run the other way. The list comes from a sample in which actives are over-represented; it also holds similar structures and randomly drawn compounds.
# Experiment: A quantitative high throughput screen for small molecules that induce DNA re-replication in MCF 10a normal breast cells. For activity, positive = re-replication: % of control where 0% means no effect. Note: nearly all actives have a fitted effect of over 50% in size.
# Conditions: MCF 10A DNA re-replication, Hoechst nuclear intensity, 48 h; series mostly up to 46.1 µM; activity, positive = re-replication: at the top concentration
# Potency is the fitted concentration of half-maximal effect.
SMILES,"activity, positive = re-replication",Potency
CCOC(=O)C1=C(NC(=S)NC(=O)c2ccccc2)c2ccccc2CC1(C)C,–,4.11 µM (active)
CCCCCCc1cc2cc(-c3nnc(-c4ccccc4)o3)c(=O)oc2cc1O,–,1.46 µM (active)
O=[N+]([O-])c1ccc(C=NN=Cc2ccc([N+](=O)[O-])cc2)cc1,-0.0464% (inactive),–
CCOc1ccc(C(=O)Nc2cc(OC)ccc2OC)cc1,1.23% (inactive),–
Cc1cc(C)cc(NC(=O)CN2C(=O)c3ccccc3C2=O)c1,-6.92% (inactive),–
O=C(Nc1ccccc1)Nc1nc2ccccc2s1,-1.93% (inactive),–
COc1cc2[nH]c(O)c(C=O)c2cc1OC,5.23% (inactive),–
Nc1ncnc2c1cnn2C1CC(O)C(CO)O1 (stereo not given),-2.15% (inactive),–
Cc1csc(NC(=O)C2CCN(S(=O)(=O)c3ccccc3)CC2)n1,5.3% (inactive),–
CCOc1ccc(CCNC(=O)COC(=O)C2CCN(S(=O)(=O)c3ccccc3)CC2)cc1OCC,-3.91% (inactive),–
CN1CCN(C(=O)C2=C[C@H](c3ccc4c(c3)OCO4)C[C@H](OCc3ccc(CO)cc3)O2)CC1,–,8.2 µM (active)
CC(C)(C)OC(=O)C[C@@H]1C/C=C\C[C@@H](CC(=O)N[C@@H](CO)Cc2ccccc2)C(=O)N2CCC[C@H]2COC1=O,3.69% (inactive),–
O=C(NCc1ccncc1)C(=O)NCC1OCCN1S(=O)(=O)c1ccc(Br)cc1 (stereo not given),–,18.4 µM (active)
Cn1c(N)c(C(=O)COC(=O)COc2ccc(Cl)cc2)c(=O)n(C)c1=O,-4.1% (inactive),–
Cc1ccccc1NC(=O)Cn1c(=O)n(CC2CCCO2)c(=O)c2ccccc21 (stereo not given),-2.54% (inactive),–
OCCCNc1nc(-c2ccccc2)c2cc(Cl)ccc2n1,–,8.2 µM (active)
CCN(C(=O)COC(=O)c1ccccc1O)c1cccc2ccccc12,-2.15% (inactive),–
COc1cccc(CC(=NO)c2cccc(OC)c2)c1,2.69% (inactive),–
Cc1cc(NC(=O)CSc2ncc(C(F)(F)F)cc2Cl)no1,-3.51% (inactive),–
COC(=O)COc1cccc2c(=O)n(CC(=O)NCCc3ccc(OC)c(OC)c3)ccc12,3.39% (inactive),–
COc1cccc(NC(=O)COC(=O)c2ccc3ccccc3n2)c1,1.19% (inactive),–
O=C1C=C(c2cc(C(F)(F)F)cc(C(F)(F)F)c2)C[C@@H](c2ccc3c(c2)OCO3)C1,-4.9% (inactive),–
C[C@H](NS(=O)(=O)c1ccc(Cl)cc1)C(=O)OCC(=O)N1CCOCC1,-7.44% (inactive),–
NC(=O)C1(N2CCCC2)CCN(Cc2ccccc2)CC1,0.0869% (inactive),–
CC(C)=CCc1c(O)c(CC=C(C)C)c2occ(-c3ccc(O)cc3)c(=O)c2c1O,–,9.2 µM (active)

SMILES,"activity, positive = re-replication",Potency
CCCn1nc(NS(=O)(=O)c2ccccc2)c2cc3cc(C)ccc3nc21,0.575% (inactive),–
O=C1COc2ccc(C(=O)CSc3ccc(Br)cc3)cc2N1,-6.85% (inactive),–
CC(C)Oc1ccc(CCC(=O)NNC(=S)NCc2ccccc2)cc1,0.118% (inactive),–
CCN(C(=O)COC(=O)CCOc1cccc(C)c1)c1c(N)n(Cc2ccccc2)c(=O)[nH]c1=O,0.756% (inactive),–
Cc1ccc(O)c(CNc2nc3ccccc3[nH]2)c1,8.95% (inactive),–
CCN1CCN(CCNC(=O)c2ccc3c(c2)NC(=O)/C(=C\c2ccc(OC)c(OC)c2)S3)CC1,1.79% (inactive),–
COc1ccc(C2CC(=O)Nc3sc(=N)c4c(N)c(C#N)c(N)nc4c32)cc1OC (stereo not given),-0.0368% (inactive),–
Cn1nnnc1SCC(=O)Nc1sccc1C(N)=O,0.751% (inactive),–
CCN(C[C@H]1N[C@@](CC)(C(=O)OC)[C@H]2C(=O)N(Cc3ccccc3)C(=O)[C@@H]12)S(=O)(=O)c1ccccc1,0.775% (inactive),–
Cc1ccccc1-n1c(C)cc(/C=N/NC(=O)c2ccc(CN3CCOCC3)cc2)c1C,4.86% (inactive),–
CSc1ncccc1C(=O)NCC(c1ccco1)N1CCCCC1 (stereo not given),-0.472% (inactive),–
C=CC[C@@H](CC(=O)N[C@H](CO)Cc1ccccc1)C(=O)N[C@H](C)COC(=O)[C@@H](CC=C)Cc1ccc(F)cc1,17.3% (inactive),–
CCCCOC(=O)Cn1c(=N)n(CCN(CC)CC)c2ccccc21,-8.39% (inactive),–
Clc1ccccc1CSc1nnc(-c2ccco2)c(-c2ccco2)n1,–,18.4 µM (active)
N#Cc1c(/N=C/N2CCCC2)oc(-c2ccccc2)c1-c1ccccc1,–,9.2 µM (active)
COc1ccc(Nc2cc(C)nc(-n3nc(C)cc3C)n2)cc1,–,2.06 µM (active)
COc1cccc(/C=C/C(=O)OCC(=O)N2CCN(c3ccccc3)CC2)c1,5.15% (inactive),–
CCOc1cc(NS(=O)(=O)c2ccc(OC)cc2)c(OCC)cc1NC(C)=O,12.6% (inactive),–
Cc1ccc(S(=O)(=O)N(C)C)cc1NC(=O)C(C)OC(=O)c1ccc2ccccc2n1 (stereo not given),-4.02% (inactive),–
O=[N+]([O-])c1cccc(/C([O-])=C(/C(=S)Nc2ccccc2F)[n+]2ccccc2)c1,-4.73% (inactive),–
COCc1nnc(NC(=O)c2ccc3c(c2)OCO3)s1,-0.575% (inactive),–
O=C(N/N=C/c1ccc2c(c1)OCO2)C(=O)N1CCCC1,14.4% (inactive),–
CCN(CC)CCCNC(=O)c1ccc2c(=O)n(Cc3ccc4c(c3)OCO4)c(=S)[nH]c2c1,–,23.1 µM (active)
O=C(NCCSCc1ccccc1)c1ccc(Cl)c(S(=O)(=O)N2CCOCC2)c1,4.44% (inactive),–
CCCCCCC(=O)Nc1nc(C)c(-c2csc(Nc3cc(Cl)ccc3OC)n2)s1,11.8% (inactive),–

SMILES,"activity, positive = re-replication",Potency
Cc1ccc(S(=O)(=O)C2(S(=O)(=O)c3ccc(C)cc3)CCCC2)cc1,–,8.2 µM (active)
N#CC(Cc1cc2ccccc2n1S(=O)(=O)c1ccccc1)OCc1ccccc1 (stereo not given),-1.6% (inactive),–
NC(=O)C(=O)N/N=C/c1ccc([N+](=O)[O-])o1,–,26.6 µM (active)
CCN(CC)S(=O)(=O)c1ccc(NC(=O)c2cccnc2Cl)c(NC(=O)c2cccnc2Cl)c1,–,18.4 µM (active)
COC1C(CO)OC(n2cnc3c(=S)nc(N)[nH]c32)C1O (stereo not given),11.1% (inactive),–
COc1cc(/C=C/C(=O)OCC(=O)NC2CC2)cc(OC)c1OC,-2.1% (inactive),–
O=C(CC1Nc2ccccc2NC1=O)Nc1ccccc1 (stereo not given),–,6.51 µM (active)
CCOc1ccc(Br)cc1S(=O)(=O)Nc1ccc(S(=O)(=O)Nc2cc(C)on2)cc1,-35.5% (inactive),–
CC(=C/c1ccccc1)/C=N/NC(=O)c1cc(C)oc1C,10.6% (inactive),–
Cc1cc(Nc2ccc(Cl)cc2)nc(N2CCOCC2)n1,4.08% (inactive),–
Cc1cccc(C)c1NC(=O)CN(C)C(=O)CCC(=O)c1ccccc1,-6.85% (inactive),–
Cc1ccc(NCc2n[nH]c(=S)n2-c2ccccc2)cc1Cl,-1.28% (inactive),–
CCCn1c(C)cc(C(=O)COC(=O)c2c(C)nn(-c3ccccc3)c2C)c1C,–,9.2 µM (active)
CCOc1ccccc1Nc1nnc(SCC(=O)NCC2CCCO2)s1 (stereo not given),4.59% (inactive),–
CC(=O)OCC(=O)C1(O)CCC2C3CC(C)C4=CC(=O)CCC4(C)C3C(O)CC21C (stereo not given),-0.434% (inactive),–
CN(Cc1ccccc1)C(=O)COC(=O)/C=C/c1ccc2c(c1)OCO2,2.86% (inactive),–
CCCc1nc2c(c(=O)c3ccccc3n2C)c(=O)n1-c1cc(C)cc(C)c1,-0.733% (inactive),–
NC(CSC1(c2ccccc2)c2ccccc2-c2ccccc21)C(=O)O (stereo not given),1.81% (inactive),–
C(#CCN1CCOCC1)CCCN1CCOCC1,-3.95% (inactive),–
Nc1ccccc1SC(C[N+](=O)[O-])c1ccccc1 (stereo not given),–,10.3 µM (active)
CCCCCOc1ccc(CSC2=NCCN2)cc1[N+](=O)[O-],–,20.6 µM (active)
Cc1cc(C)c(C#N)c(SCc2[nH]nc3c2C(c2ccccc2)C(C#N)=C(N)O3)n1 (stereo not given),-7.51% (inactive),–
CC(C)n1ncc2c(C(=O)Nc3ccc(CC#N)cc3)cc(C3CC3)nc21,4.57% (inactive),–
CC(C)(C)OC(=O)NCCCCCNC(=O)c1nc[nH]c1C(=O)NCc1ccccc1,19.9% (inactive),–
COc1ccc(C(=O)COC(=O)CN2C(=O)C3CC=CCC3C2=O)c(OC)c1 (stereo not given),6.24% (inactive),–

SMILES,"activity, positive = re-replication",Potency
COc1cc(/C=C(\C#N)C(=O)Nc2ccc3ccccc3c2)c([N+](=O)[O-])cc1OC,15.9% (inactive),–
Cc1ccc(S(=O)(=O)N2CCCCC2)cc1NC(=O)[C@@H]1CCCN1C(=O)c1cccs1,-5.26% (inactive),–
COc1ccccc1NC(=O)CSc1nc2sc3c(c2c(=O)n1-c1ccccc1)CCN(C)C3,0.14% (inactive),–
Cc1cccc(Nc2nnc(SCC(=O)c3c(N)n(C4CC4)c(=O)[nH]c3=O)s2)c1C,3.57% (inactive),–
N#Cc1ccc(Oc2ccc(C(F)(F)F)cc2NC(=O)c2ccc(F)cc2)cc1,4.38% (inactive),–
NC(=O)NCCCC(=O)O,2.9% (inactive),–
COc1ccc(C(=O)NC2CCCc3c2cnn3-c2cccc(C)c2C)c(OC)n1 (stereo not given),–,18.4 µM (active)
O=S(=O)(c1ccccc1)c1nc(-c2ccccc2F)oc1NCc1cccnc1,-2.89% (inactive),–
Cc1occc1C(=O)Nc1cccc(S(=O)(=O)N2CCOCC2)c1,3.03% (inactive),–
Cc1ccc(Nc2c(O)nc[nH]c2=O)cc1C,-3.59% (inactive),–
Cc1cccc(NC(=O)/C=C/c2ccc3c(c2)OCO3)n1,-25.9% (inactive),–
C=CCn1c(SCc2c(C)noc2C)nc2sc3c(c2c1=O)CCC(C)C3 (stereo not given),–,3.66 µM (active)
O=C(Nc1ccc(Cl)c(Cl)c1)N1CC=C(c2ccccc2)CC1,–,14.6 µM (active)
COc1cc(NS(=O)(=O)c2ccc(N=Cc3c(C)[nH]n(-c4ccccc4)c3=O)cc2)nc(OC)n1,4.18% (inactive),–
O=C(N[C@@H]1C/C=C\C[C@@H](CC(=O)N(CCO)Cc2ccccc2)C(=O)N[C@H](Cc2ccccc2)COC1=O)OCC1c2ccccc2-c2ccccc21,-2.36% (inactive),–
Cn1c(=O)[nH]c(=O)c2c1nc(Br)n2CCCCSc1nc2ccccc2o1,–,7.31 µM (active)
CC(=O)c1c(C)[nH]c(C(=O)OCC(=O)Nc2c(C)cccc2C)c1C,7.67% (inactive),–
CC(=O)Nc1ccc(Nc2cc(C)nc(Nc3ccc(NC(C)=O)cc3)n2)cc1,3.9% (inactive),–
Cc1ccc(NC(=O)NC2CCCCC2)cc1S(=O)(=O)N1CCOCC1,0.463% (inactive),–
Fc1ccccc1-c1cc2cc3c(cc2cn1)OCO3,20.3% (inactive),–
O=C(NCc1ccccc1)c1ccc(S(=O)(=O)Nc2cccc(C(F)(F)F)c2)cc1,4.4% (inactive),–
CCCN1C2CCCC1CC(NC(=O)NC13CC4CC(CC(C4)C1)C3)C2 (stereo not given),1.95% (inactive),–
COc1cc(NC(=O)c2cccnc2SC)cc(OC)c1,11.3% (inactive),–
COC(=O)Nc1nc2ccc(Sc3ccccc3)cc2[nH]1,–,904 nM (active) and 1.16 µM (active)
NC(=O)c1ccc(NC(=O)COC(=O)c2ccc([N+](=O)[O-])cc2)cc1,6.98% (inactive),–
